This passage reports outcome and AC50 results from PubChem BioAssay (EPA / NIEHS).

More than one record can exist for a structure, and the calls need not agree. Calls of active or inactive are those of the source. The calls were made as follows: active = hit-call score of the fitted dose curve at least 0.9, where 1 is the maximum; inactive = score below 0.9.

This experiment is described as follows: ATG_SREBP_CIS: Attagene CIS-FACTORIAL HepG2 Assay for human Sterol Regulatory Element Binding (SREBP) (AID 2282962). The conditions noted are these: HepG2 Attagene cis-factorial SREBP reporter, mRNA; actives raise or lower the signal. How it is done: ATG_CIS is a cell-based, multiplexed-readout assay that uses HepG2, a human liver cell line, with measurements taken at 24 hours after chemical dosing in a 24-well plate.ATG_SREBP_CIS is one of 52 assay component(s) measured or calculated from the ATG_CIS assay. It is designed to make measurements of mRNA induction, a form of inducible reporter, as detected with fluorescence intensity signals by Reverse transcription polymerase chain reaction (RT-PCR) and Capillary electrophoresis technology.Data from the assay component ATG_SREBP_CIS was analyzed into 1 assay endpoint. This assay endpoint, ATG_SREBP_CIS, was analyzed with bidirectional fitting relative to DMSO as the negative control and baseline of activity. Using a type of inducible reporter, measures of mRNA for gain or loss-of-signal activity can be used to understand the reporter gene at the transcription factor-level as they relate to the gene SREBF1. Furthermore, this assay endpoint can be referred to as a primary readout, because this assay has produced multiple assay endpoints where this one serves a reporter gene function. To generalize the intended target to other relatable targets, this assay endpoint is annotated to the dna binding intended target family, where the subfamily is basic helix-loop-helix leucine zipper.
Human liver HepG2 cells are transiently transfected with multiple reporter transcription units (MRTUs) in 6-well plates using FuGene 6 reagent (Roche; 3 ml FuGene/1 mg DNA). The MRTU constructs are regulated by a cis-regulating element (promoter). […] A major difference between the CIS and TRANS system is that in CIS activities of endogenous TFs are measured, whereas the TRANS assay evaluates changes in activities of exogenous, chimeric NR-Gal4 proteins. […] At the end of 24 hour incubation, total RNA was isolated using TriZol reagent (Invitrogen). The isolated RNA is then reverse-transcribed using oligo(dT) primer and Mo-MLV reverse transcriptase (Invitrogen) with DNAse I (Ambion) treatment for 30 min. The one-tenth of the produced cDNA was amplified by PCR using Taq DNA polymerase (Invitrogen) and two reporter sequence-specific primers. The PCR products were fluorescently labeled by primer extension with 6-arboxyfluorescein (6-FAM) 5'-labeled reporter sequence-specific primer (2 min at 95 C, 20 s at 68 C and 10 min at 72 C) and these products were digested with 5U of HpaI (New England Biolabs) for 2h at 37 C. The fragments were purified using Qiaquick PCR columns (Qiagen), analyzed on an ABI 3130xL genetic analyzer (Applied Biosystems) with peak positions identified by using a set of X-rhodamine (ROX)-labeled MapMarker1000 molecular weight standards (BioVentures). The raw capillary electrophoresis data was processed using Attagraph software (Attagene).
Consider `CC[N+](CC)(CC)Cc1ccccc1`, for which the compound was called inactive.

Take `O=C(O)C(F)(F)OC(F)(F)C(F)(F)OC(F)(F)C(F)(F)OC(F)(F)C(F)(F)C(F)(F)C(F)(F)F`: the compound was called inactive.

Broadly, the AC50 is the concentration at which the activity in the assay is half-maximal. With `CCOC(=O)c1nc(C(Cl)(Cl)Cl)n(-c2ccc(Cl)cc2Cl)n1`, the AC50 is 27.7 µM (active).

As for `FC(F)(F)C1(F)C(F)(F)C(F)(F)C(F)(F)C1(F)F`, the outcome was inactive.

On to `N=C(N)c1ccc(OCCCCCOc2ccc(C(=N)N)cc2)cc1`, for which the result was inactive.

`CN(C)c1ccc(C(=C2C=CC(=[N+](C)C)C=C2)c2ccccc2)cc1`: the outcome was inactive and the AC50 was 9.9 µM (active).

In the case of `C=CC(=O)OCCC(F)(F)C(F)(F)C(F)(F)C(F)(F)C(F)(F)C(F)(F)C(F)(F)C(F)(F)F`, the compound was called inactive.

`Brc1cc(Br)c(Oc2c(Br)cc(Br)c(Br)c2Br)cc1Br`: the outcome was inactive.

On to `O=S(=O)(O)c1ccc2cc(O)ccc2c1`, for which the compound was called inactive.

Regarding `NC(C(F)(F)F)C(F)(F)F`, the compound was classed as inactive.

As for `O=C(c1ccccc1)c1ccccc1`, the compound was classed as inactive.

For the compound `COc1cc([N+](=O)[O-])ccc1N`, the result was inactive.

For `CC(C)c1c(C(=O)Nc2ccccc2)c(-c2ccccc2)c(-c2ccc(F)cc2)n1CC[C@@H](O)C[C@@H](O)CC(=O)O`, the call was inactive and the AC50 is 0.156 µM (active).

For `O=C(C=C(O)C(F)(F)F)C(F)(F)F`, the compound was called inactive.

For the compound `CCc1cccc(CC)c1N(COC)C(=O)CS(=O)(=O)O`, the compound was classed as inactive.

For `CC(O)COc1ccccc1` (stereo not given), the compound was classed as inactive.

For `C=CC(=O)OCCC(F)(F)C(F)(F)C(F)(F)C(F)(F)C(F)(F)C(F)(F)F`, the call was inactive.

`CN(C)CCOC(c1ccccc1)c1ccccc1`: the AC50 is 45.5 µM (active).

`COC1=CC(=O)C[C@@H](C)[C@]12Oc1c(Cl)c(OC)cc(OC)c1C2=O`: the call was inactive.

In the case of `Cc1ccccc1OCC(=O)O`, the result was inactive.

Take `Nc1cc(Cl)c(-c2cc(Cl)c(N)cc2Cl)cc1Cl`: the AC50 was 6.9 µM (active).

In the case of `Cc1ccc(N=Nc2c(O)ccc3ccccc23)c(C)c1`, the call was inactive.

Turning to `CCN(CC)CC`, the compound was classed as inactive.

As to `COC(O)c1ccccc1` (stereo not given), the outcome was inactive.

In the case of `O=CC(F)(F)C(F)(F)C(F)(F)F`, the call was inactive.

For the compound `Clc1ccc2c(Cl)ccnc2c1`, the compound was called inactive.

Regarding `c1cnc2c(c1)ccc1cccnc12`, the result was inactive.

Turning to `COc1cccc(O)c1`, the call was inactive.

`O=C(O)C(=O)O`: the outcome was inactive.

Take `C=CC(=O)OCC(CO)(COCC(COC(=O)C=C)(COC(=O)C=C)COC(=O)C=C)COC(=O)C=C`: the AC50 was 2.85 µM (active).

Take `CNNCc1ccc(C(=O)NC(C)C)cc1`: the outcome was inactive.

Regarding `O=c1cc(-c2ccccc2)oc2ccc3ccccc3c12`, the compound was called inactive.

For `C=CC(C)(CCC=C(C)C)OC(C)=O` (stereo not given), the result was inactive.

With `Nc1ccn([C@@H]2O[C@H](CO)[C@@H](O)C2O)c(=O)n1` (stereo not given in full), the result was inactive.

Regarding `O=C1Cc2ccccc2N1c1c(Cl)cccc1Cl`, the compound was called inactive.

Turning to `Cc1ccc(S(=O)(=O)O)cc1`, the compound was called inactive.

For the compound `CCC(C)c1ccccc1O` (stereo not given), the compound was classed as inactive.

`O=S(=O)(O)c1ccccc1`: the result was inactive.
